# Assay results: the supplement of paper PMC12632987
# In all, about 4,500 sequences were measured (“median log2 fold change of GCK-ALFA target abundance (FLAG IP / Myc IP barcode read proportion)”: median about 0.078, lowest 2% from about -0.6 on). The entries come from a sample that favours the lowest values as a whole.
# B1: GBRAP_35_5569 (protein)
# chain: STDETIVEMTVNTIEALTLAVPDLDPATLETITRQVVALAREVIEDIKNNLEGLKRILEALRALLAAIRARGLDDPHLQAAAAAVEEAIRLAEKAIKEAE
# B2: GBRAP_184_5315 (protein)
# chain: EVIRRFITVETKEEAEKKLKEIKEEIKKSGKKYTVYIEVKNPTKELIDTVFEEIKKMKEEGVDADFILVVEEPVDEEMEDYIVEKAKEAGARAVIALPEE
# B3: GBRAP_11_2707 (protein)
# chain: KKEKLKEIAKLAAEAAALTEQLLKEGVDNKELQAKLTAKIKELTELVKKYADESLKKLAEIAKELWEKALADPENKEQYLKELLATLRVLEGQALLEIEE
# B4: GBRAP_52_6040 (protein)
# chain: MRERMRRLAREIVELVRAGRLEEARERIRELVETLSLEELELLGEELAELAREAEPEDLDAVMEVALMLADELEKAGYPEVFADDLEARVARAAVENLER
# B5: GBRAP_11_2896 (protein)
# chain: KKEKLKEAAELAEKAAKLLEELIKEGPDNEELRKKAEEALEKLLELAKKYLDESSVELAESALELFEKAKEDPENAKEYLEQALAYVRVLEGQVLLEIEE
# B6: GBRAP_43_5752 (protein)
# chain: MEEIIEGAVDFATLAAEDPNISEEQKLKIAKDVFEIVADEGIKLPEELSKLTRALAKSLSLEQLKELLKHLKELAEKYPELKEDFEANAKIIEEAIKKKE
# B7: GBRAP_35_5553 (protein)
# chain: DFDKEVIEMVRATAEDLLLAVDDLPVDTLITMATQIAELTLKVAKDEKENKEELKELLEATLELLDAVIEKAEKEGAPEEDIEKLRKLKKELEEALKEAE
# B8: GBRAP_160_4282 (protein)
# chain: GEKLKELAEELREDRDEILSLVDKISAEEVRTFAVTSLGSILMEAIDGELLTDEEEDELAKIIDDLEAELDALKDASPEEIRAAIEKHFDKAIELLEKAA
# B9: GBRAP_125_3047 (protein)
# chain: SLEELVEALRLLAKKLGYSEEEVEEIARLARKYGVKGTLIAILLAEGEEELAELAAKLTDEQVAEVLLELKAWLEENPDASKEEVLKKLRELLEKALAKT
# B10: GBRAP_52_5975 (protein)
# chain: MREEMRRLAEEAVALMLAGDREGARALLEEIAETKTEEEITLFMEELAELAKTATPEERDAIVEVALLAEDIWLEAGFDEALADSNVARVAAAAYAAEQA
# B11: GBRAP_128_3472 (protein)
# chain: GVEEVRKWTKEVMEKMKTADDEEFRELATELAERLLTLPLEEVEAAVEVIKEHLPELTAEKLEILAEVLREARPQATPEKAALFADVESEALLLAEELEE
# B12: GBRAP_52_5855 (protein)
# chain: SKEKMRKLAEELLKLKLAGKEEELEKKVKELVATLSEEEILELLKELAELAKKANKEEAEAIAEVAELLADEAEKAGFDEDELSYELAKVYAAAYKVLQK
# B13: GBRAP_35_5567 (protein)
# chain: SFDETTAEMMVNTIEALTEAVEDIDPETLKTITEQITKAAKKVIEEIKDNKEALEKIKKALEKLLKALEKRGLDDPNVKAAAEAVKEAIKEAEKAIKEAE
# B14: GBRAP_52_6372 (protein)
# chain: REAEARAIVDELLALAEAGDEEGVEALVREVLASGDGALQAAVLREIRRRLEARDHPDPEALLRLAAIVADEVLEAEVDSPEVWAALTALAAAALALERA
# B15: GBRAP_160_4778 (protein)
# chain: SEKVEELKKSIEEAKEEILESIDTESPEETIIVVKGETGLILAEAYELEIDNDELEDALDEIGDELIEEMKKNKNASKEELKKIVEEYTEKALKKIEELT
# B16: GBRAP_43_5750 (protein)
# chain: MEEIIEGHVDFALLAAEDPNISEEQKLKIAKDTFDILADENISLPEESSKLTEALAKSLSLEQLKELLAHLKELAKKYPELKELFDKNSKIIEEAIKKLE
# B17: GBRAP_80_6795 (protein)
# chain: AEERLKKALEEIEKLDKELAKKVKEIVEIAREMGVSTEDLADFAEAIAELLKLDKEKARELVEELKEELEELKKEGNKAEAEAAVRVYAGEALLEVEELE
# B18: GBRAP_160_4201 (protein)
# chain: SEKVEKVIRLLREETERVIAEVPELSREEVANLADVEYGSVLMEAVELGIENDEILDTIADAADEIRRFLEENRDASVEEIKRGIREITERAIEEIKKIA
# B19: GBRAP_160_4006 (protein)
# chain: SEEAEKLIKEIKEIFEELKKDIEGLTPEERLTLAKGYAGEILQLAESSKVISDEAVDKIAEILDEFLEELEKNKNAPLEYWKKLIEETLKKIEEVIKEDS
# B20: GBRAP_43_5749 (protein)
# chain: DEELVAGAVEFTLLAAEDPSISPETVLRAFKATLDLIADTGVRLEEELVAAAAAVAKRLSPEQVEALIEHIKELAAASPEVKETFEAAEEVLRAELAKRR
# B21: GBRAP_150_3886 (protein)
# chain: DLETALTIASSALDILEATIEDGPKLLEHALKLTKALVDEVKDFSEELQKLAKEALKKIEEAIKLVKAGGKPEEIKKLLEEAAKLLEELEKLLEKKIEEE
# B22: GBRAP_52_5963 (protein)
# chain: MEARMEALLDELLALRRAGDEAGAEALAREIAETLDDEELRLLGDVLVARIRASDLETAELLLDLAIMLADVLEELGRDPRLASDLLGRAAAAAYALEQA
# B23: GBRAP_83_6915 (protein)
# chain: MKEITVAAVGDHIDEAFDAAIDLKKEGVEKIIVEAIIKPEEVPRLLEAVKRALEAGVNLELEVFLEGATEEEAEEVEKKLKEIAKEAGKEVKVTVEVIEP
# B24: GBRAP_9_7146 (protein)
# chain: MEEMVEKIREVMEDAFEEVREIVPEEVKPLVDELREEALKRFEEVVADKSKTKEEIREAAKELIEEFTERVSEKVSPEIAKMVEAIGLTAKLEIEEIYEE
# B25: GBRAP_11_2904 (protein)
# chain: KKEKLEKLAELLKKAVALLKELLAKGTDDEKLHAEALKVAEEALKLAKEVLDESDVELAEEAVELLKQAKADPANAAQYVQQALAIFSVLEGQVLLKIEE
# B26: GBRAP_96_7096 (protein)
# chain: MLEEAEALVRELIAALDTDPERARALAERLLEFPVEVVTEAIVRVVKDPADAAKLAELLLELGDEKAEEVLLEAAEKAPGDISKAIIDAMQAYEEAKEAA
# B27: GBRAP_184_5075 (protein)
# chain: SVREETIRVENVEEARAKMAALAERVRDHRGDLVVLVEMPEADLEIMRAVLEGLAAILAAGYARRVTVGFDAEVTEEQVDEAVALADRLGVNVVLPLKEE
# B28: GBRAP_125_3111 (protein)
# chain: DMEEVLEALAIVLRALGFDDDEIEEALELARRYGIKGTMIAVALAEGYEEVADLLEKLTEEEVKQALLETAAAIKANPELTPEEVKELLEEVLKKLLAAS
# B29: GBRAP_160_4005 (protein)
# chain: SAEIEALIKEIEELVKETKEWMKGLSPEERLTLARGMVGEIIQLAIDSPAVSDETEDKIAEIGDETIARLEANANASLEVWEKILDDYLEKVKELLKSDE
# Molecular target: GABARAP, O95166
# Experiment: median log2 fold change of GCK-ALFA target abundance (FLAG IP / Myc IP barcode read proportion) (log2 ratio); each designed protein is fused to an ALFA-tag nanobody in HEK293 cells to bring the named protein to FLAG-tagged glucokinase (GCK); Myc marks an untargeted standard; higher = target protein stabilised (more abundant)
# Settings: target protein: 3xFLAG-MCP-GCK-ALFA reporter; HEK293 landing pad (RPLP)
# How it was run: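 An ALFA-nanobody-fused binder library was recombined into HEK293 landing-pad cells and induced with 2 μg mL^−1 doxycycline. Cells were transfected with a plasmid expressing a FLAG-tagged target and a Myc-tagged standard. After 48 h, lysates underwent anti-FLAG and anti-Myc immunoprecipitation, and circular RNA barcodes were reverse transcribed, amplified and sequenced. Target abundance is the per-binder median log2 ratio of FLAG to Myc barcode read proportions. Barcodes needed ≥10^−7 proportion in both replicates, binders ≥3 barcodes per replicate, and a 10^−6 pseudocount was added; the two replicates were pooled.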
# Chain of GABARAP, O95166 (O95166 whole entry, the tested form may be a part): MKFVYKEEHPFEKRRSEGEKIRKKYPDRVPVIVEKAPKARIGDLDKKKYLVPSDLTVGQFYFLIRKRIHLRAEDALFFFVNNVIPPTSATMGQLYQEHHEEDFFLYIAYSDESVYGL
row,Binder,median log2 fold change
1,B1,-0.994
2,B2,0.243
3,B3,0.13
4,B4,-0.365
5,B5,0.203
6,B6,0.108
7,B7,-0.742
8,B8,-0.356
9,B9,-0.274
10,B10,0.107
11,B11,0.00124
12,B12,-0.0898
13,B13,0.378
14,B14,-0.638
15,B15,0.139
16,B16,0.475
17,B17,0.0713
18,B18,-0.204
19,B19,-0.00151
20,B20,0.142
21,B21,0.00752
22,B22,-0.635
23,B23,0.19
24,B24,0.209
25,B25,0.354
26,B26,0.123
27,B27,0.0908
28,B28,-0.903
29,B29,0.201
